Results published in PubChem BioAssay (NCI).
About 79,000 compounds went through this panel and 15% of them were active in at least one assay; those are over-represented in the sample as a whole. Unmarked numbers belong to inactive results. Activity calls are given as the source filed them. No stated cut-off is given here; in the data, active means growth inhibition above about 70%; inactive means the rest.

test: NCI Yeast Anticancer Drug Screen. Data for the bub3 strain (AID 167); conditions: S. cerevisiae bub3 mutant strain, at 50.0 µM, hits give high values
Description: Growth inhibition of yeast strains with defined genetic alterations is measured as a screen for potential anti-cancer activity. Selected strains with alterations in DNA damage repair or cell cycle control were exposed to compounds and growth inhibition was measured relative to vehicle treated controls. The strain used in this assay is bub3

Row | SMILES | growth inhibition
1 | O=C(O)c1c(Cl)c(Cl)c(Cl)c(C(=O)O)c1Cl | 5.85%
2 | COC(c1ccc(C(C)(C)C)cc1)(c1ccc(C(C)(C)C)cc1)c1cc(C(O)(c2cc(C(OC)(c3ccc(C(C)(C)C)cc3)c3ccc(C(C)(C)C)cc3)c(C)cc2C)c2cc(C(OC)(c3ccc(C(C)(C)C)cc3)c3ccc(C(C)(C)C)cc3)c(C)cc2C)c(C)cc1C | -17.8%
3 | CCOC(=O)c1ccc(NC(=O)CCCCCCCCC(=O)Nc2ccc(C(=O)OCC)cc2)cc1 | -2.1%
4 | C=C(Cl)COc1ccc(-c2ccccc2)cc1 | -8.55%
5 | CN(/N=C/c1ccnc2ccccc12)c1ccc([N+](=O)[O-])cc1[N+](=O)[O-] | -6.95%
6 | CC1C2(C)OC(=N)C(C#N)(C(c3ccccc3)O2)C1(C#N)C#N (stereo not given) | -3.2%
7 | O=C(CBr)c1ccc(S(=O)(=O)c2ccccc2)cc1 | 72.2% (active)
8 | O=C(O)C(NCCCNC(C(=O)O)c1ccccc1)c1ccccc1 (stereo not given) | 21.7%
9 | CCOC(=O)C(Cl)C(C)(O)c1ccccc1 (stereo not given) | 5.8%
10 | Cc1ccc(S(=O)(=O)Nc2ccc([N+](=O)[O-])cc2[N+](=O)[O-])cc1 | 1.15%
11 | O=[N+]([O-])c1ccc2nc(Cl)cnc2c1 | 3.8%
12 | C/C(C=C(C#N)C#N)=C\c1ccccc1 | 36.9%
13 | O=C(O)COc1ccccc1Cl | 26.1%
14 | O=C(OCc1ccccc1)/C(c1ccccc1)=[N+]1/C(=S)Nc2ccc([N+](=O)[O-])cc21 | 13.9%
15 | Cc1ccc(S(=O)(=O)N2C(=N)C(=S)N(C)C2=O)cc1 | -15.8%
16 | O=c1[nH]c(=O)n(C2CC(O)C(CO)O2)cc1Cl (stereo not given) | 1.45%
17 | CC(=O)OC1CC[C@@]2(C)C(C1)CC(OC(C)=O)[C@@H]1C2CC(OC(C)=O)[C@]2(C)C(C(C)CC=C(c3ccc(Cl)cc3)c3ccc(Cl)cc3)CCC12 (stereo not given in full) | 20.5%
18 | O=C(CC1=Nc2nnc(-c3nnc4n3C(=O)C(CC(=O)C3CC3)=N4)n2C1=O)C1CC1 | -4.8%
19 | CCCCNC(=O)/N=C/c1c(O)c2ccccc2oc1=O | -42.5%
20 | CCN(CC)CCOC(NC(C)=O)(c1ccccc1)c1ccccc1 | 14.8%

Row | SMILES | growth inhibition
21 | O=C1CCC(c2nc3ccccc3o2)C(=O)N1 (stereo not given) | -11.2%
22 | COc1ccc(N=C(C)C2C(=O)c3ccccc3C2=O)cc1 | 16.6%
23 | COc1cc2c(cc1OC)C1Cc3ccc(OC)c(OC)c3C[N+]1([O-])CC2 (stereo not given) | -15.6%
24 | Oc1ccccc1-c1cc(-c2ccccc2)nc(NCCCCNc2nc(-c3ccccc3)cc(-c3ccccc3O)n2)n1 | -1.75%
25 | C/C(=N\[N+](C)(C)C)c1ccc(C)c(C)c1 | -56.2%
26 | C[N+](C)(C)CC(=O)N/N=C(/Cc1cc(=O)oc2cc(O)ccc12)C(=O)Nc1ccc(Cl)cc1 | -19.8%
27 | COC(=O)C(Cc1c[nH]c2ccccc12)NC(=O)C(Cc1cnc[nH]1)NC(=O)C1CCC(=O)N1C(=O)OCc1ccccc1 (stereo not given) | -1.35%
28 | CCCCCCCCCCCCCCCCC(NC(C)=O)(C(=O)OCC)C(=O)OCC | -1.25%
29 | CCC(CC)CC(=O)OC/C(=N\Nc1ccc([N+](=O)[O-])cc1[N+](=O)[O-])c1ccc(-c2ccccc2)cc1 | -12.2%
30 | CC[N+](C)(C)CC(O)(O)C(F)F | -26.8%
31 | COc1cc(O)c(OC)c(O)c1C(C)=O | 2.25%
32 | Clc1ccc2ncccc2c1 | 7.95%
33 | O=C(O)CCCc1ccccc1[N+](=O)[O-] | -18.9%
34 | CN(C(N)=O)C1CCCC1 | 9.4%
35 | O=C1NC(=O)C(c2ccsc2)(c2cccs2)N1 (stereo not given) | 5.05%
36 | CCOC(=O)/C(O)=C(\C#N)c1cc(C)ccc1C | -0.45%
37 | CC(=O)CC(=O)Nc1ccc(-c2ccccc2)cc1 | -6.9%
38 | CC(=O)ONc1nc(C)c(CCC2OCCO2)c(SC(=N)N)n1 | -1.7%
39 | CCC(/C=C\C(C)C1CCC2C3CC=C4CC(OS(=O)(=O)c5ccc(C)cc5)CCC4(C)C3CCC12C)C(C)C (stereo not given) | 1.1%
40 | C(=C1/NC(c2ccccc2)=Nc2ccccc21)/c1ccccc1 | 4.85%
